From PubChem BioAssay (NCATS)
Results filed as inconclusive are left out. Calls of active or inactive are those of the source. Calls come from the whole dose curve; as a rule, active = well fitted inhibition curve with a large enough effect; inconclusive = small, poorly fitted or top-dose-only effect; inactive = flat fitted curve, though single readings scatter.

Legend:
Test in all cases: qHTS profiling for inhibitors of Plasmodium falciparum proliferation (AID 504749); note: nearly all actives have a fitted effect of over 60% in size
Conditions in all cases: P. falciparum in erythrocytes, SYBR Green DNA, 72 h; series mostly up to 28.7 µM
[1] = tested on: AA1029
Summary of the method: (§1)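 SYBR Green fluorescence (ex 485 nm, em 535 nm) reports parasite DNA after 72 h compound exposure of infected red cells at 0.3% parasitemia, 2.5% hematocrit; signal normalized to 0.29 uM artemisinin and vehicle wells.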

[2] = tested on: ATS95
Summary of the method: as §1

[3] = tested on: C2A
Summary of the method: as §1

[4] = tested on: CP211
Summary of the method: as §1

[5] = tested on: CP215
Summary of the method: as §1

[6] = tested on: CP217
Summary of the method: as §1

[7] = tested on: CP250
Summary of the method: as §1

[8] = tested on: CP252
Summary of the method: as §1

[9] = tested on: CP256
Summary of the method: as §1

[10] = tested on: CP269
Summary of the method: as §1

[11] = tested on: CP325
Summary of the method: as §1

[12] = tested on: CP329
Summary of the method: as §1

[13] = tested on: FAB9
Summary of the method: as §1

[14] = tested on: N140
Summary of the method: as §1

[15] = tested on: P93_24
Summary of the method: as §1

[16] = tested on: PAD
Summary of the method: as §1

[17] = tested on: PC15
Summary of the method: as §1

[18] = tested on: PC26
Summary of the method: as §1

[19] = tested on: SC27B
Summary of the method: as §1

[20] = tested on: TAB165
Summary of the method: as §1

Measured: Potency

C=C1/C(=C\C=C2/CCC[C@]3(C)[C@@H]([C@H](C)CCCC(C)(C)O)CC[C@@H]23)C[C@@H](O)C[C@@H]1O
inactive: all assays above

CN1C(=O)CCC1c1cccnc1 (stereo not given)
inactive: all assays above
